The record followed here is the supplement of paper PMC3724861.

The sample as a whole holds a higher share of hits than the screen did. No count for the full screen is at hand. Unmarked numbers belong to inactive results.

In the assay the test system is T1, Caupolican (Caup) homeodomain DNA-binding domain.
T1 sequence: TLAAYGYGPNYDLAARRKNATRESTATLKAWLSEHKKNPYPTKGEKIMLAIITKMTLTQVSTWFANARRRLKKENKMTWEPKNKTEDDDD
In words: PBM E-score (8-mer, recovered from the published 9-mer minima) (E-score (dimensionless, -0.5 to 0.5)); Drosophila protein; higher = stronger relative binding preference, active = 0.31 or more. The method, boiled down:
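An enrichment score, with higher meaning stronger, expresses relative binding preference for each short DNA word. The protein used was Caup's homeodomain DNA-binding domain (residues 214-303), produced by in vitro transcription and translation and tested at 100 nM on custom-designed protein binding microarrays. The 8-mer values were recovered from published 9-mer scores, each equal to the lower of its two constituent 8-mer scores.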
Take CCAACATC: the “PBM E-score” value was 0.113.

Consider CAGACTGC, for which the “PBM E-score” value was -0.0434.

Consider AGCATGAC, for which the “PBM E-score” value was 0.0874.

Regarding ACCATGCC, the “PBM E-score” value is -0.0174.

Take ACATACAA: the “PBM E-score” value was 0.386 (active).

GAACATGA: the “PBM E-score” value is 0.421 (active).

Take AGTCCATG: the “PBM E-score” value was 0.0703.

With ATGTACAC, the “PBM E-score” value was 0.441 (active).

Regarding ATATGTCA, the “PBM E-score” value is 0.305.

As for AGGCTTTC, the “PBM E-score” value was -0.088.

For the sequence CAACCCCA, the “PBM E-score” value is -0.102.

As to GCTAAGAC, the “PBM E-score” value was -0.0692.

As for CGCGTAGC, the “PBM E-score” value was -0.153.

In the case of AGGTATAA, the “PBM E-score” value is 0.0486.

Turning to CGACAACG, the “PBM E-score” value was 0.168.

As to AGTGACGC, the “PBM E-score” value was -0.155.

As to ATGGACGG, the “PBM E-score” value was -0.0288.

On to GTTGTTGA, for which the “PBM E-score” value is 0.321 (active).

Consider GTAAGGAA, for which the “PBM E-score” value was 0.0866.

Take AGCTAGTA: the “PBM E-score” value was 0.108.

As for AGCCCGAG, the “PBM E-score” value is -0.187.

As for CATAGTGA, the “PBM E-score” value is 0.155.

For the sequence AATGTCGC, the “PBM E-score” value was 0.191.

Take CGATGTTA: the “PBM E-score” value is 0.297.

Turning to AACAAACA, the “PBM E-score” value was 0.338 (active).

Regarding GCTTCCAC, the “PBM E-score” value is -0.182.

For the sequence AACAAGCC, the “PBM E-score” value is 0.176.

Consider GCCATGCC, for which the “PBM E-score” value was -0.149.

As for GGCAGAGA, the “PBM E-score” value is -0.188.

CATGCTGG: the “PBM E-score” value is 0.0451.

Take ATGTAGTC: the “PBM E-score” value is 0.331 (active).

With ACTAGCTC, the “PBM E-score” value is 0.0549.

For the sequence ATTCATGC, the “PBM E-score” value was 0.0406.

With CGTCTGTC, the “PBM E-score” value is 0.0202.

Consider TGCATGCA, for which the “PBM E-score” value is 0.0646.

In the case of CGTATAGC, the “PBM E-score” value was -0.0127.

Regarding ACACGGTG, the “PBM E-score” value is 0.307.

TCTTGGCA: the “PBM E-score” value is -0.0494.

Regarding CTGGGTTC, the “PBM E-score” value was -0.0931.

As for ACTGTACA, the “PBM E-score” value was 0.257.

CATGTCTA: the “PBM E-score” value was 0.359 (active).

As for GAATGTTA, the “PBM E-score” value is 0.234.

With GAGACACC, the “PBM E-score” value is -0.0907.

For the sequence AGACGCGC, the “PBM E-score” value was -0.0474.

GCAAGTAC: the “PBM E-score” value was 0.176.

As for GTCAACAA, the “PBM E-score” value was 0.285.

With AGCGTAGC, the “PBM E-score” value was -0.111.

For CCGACAAC, the “PBM E-score” value is 0.198.

Regarding ATCTTGTA, the “PBM E-score” value was 0.375 (active).

Turning to GCGTACAC, the “PBM E-score” value is 0.217.

On to CAGCCGCA, for which the “PBM E-score” value is -0.26.

On to AAGTAAAG, for which the “PBM E-score” value was -0.0403.

Regarding GACAAGCC, the “PBM E-score” value is 0.212.

Take AACAGGGG: the “PBM E-score” value was 0.0757.

Turning to CGACATGA, the “PBM E-score” value was 0.395 (active).

AGGTCAAA: the “PBM E-score” value is -0.0266.

As for GACAAGGC, the “PBM E-score” value was 0.205.

Consider AAGACTGC, for which the “PBM E-score” value is -0.0769.

Consider ATTACAGG, for which the “PBM E-score” value was 0.244.

With CAAGAACA, the “PBM E-score” value was 0.187.

For GAGTAATA, the “PBM E-score” value was 0.167.

With CTTGAAGA, the “PBM E-score” value is -0.0903.

Turning to GATGTTCA, the “PBM E-score” value is 0.303.

As to AGCATGTA, the “PBM E-score” value was ≥ 0.413 (active).

On to ATGTGTAA, for which the “PBM E-score” value is 0.332 (active).

For ACTTGTAG, the “PBM E-score” value is 0.297.

As for GCACATGC, the “PBM E-score” value is -0.0345.

AGGTACAG: the “PBM E-score” value was 0.146.

Turning to GCAACAAA, the “PBM E-score” value is 0.15.

For ACAATGGC, the “PBM E-score” value was 0.0838.

Consider GAACATTA, for which the “PBM E-score” value was 0.219.

Consider CATTTACA, for which the “PBM E-score” value was 0.239.

Turning to CACGAACA, the “PBM E-score” value was 0.27.

For the sequence ACGCGCTC, the “PBM E-score” value was -0.0722.

With ATGTTTTA, the “PBM E-score” value is 0.369 (active).

As for CGTGTATA, the “PBM E-score” value was 0.321 (active).

As for AATGTCTC, the “PBM E-score” value was 0.112.

Consider ACACGATA, for which the “PBM E-score” value was 0.322 (active).

For the sequence CAACAAGA, the “PBM E-score” value was 0.241.

On to CAGGGATC, for which the “PBM E-score” value is -0.124.

In the case of ACGTGGCG, the “PBM E-score” value was -0.111.

For the sequence CGGTACAA, the “PBM E-score” value is 0.234.

As to ACTCAAGA, the “PBM E-score” value was -0.0159.

As for AAACTCGA, the “PBM E-score” value was 0.0205.

Consider ATAGATAT, for which the “PBM E-score” value was 0.169.

Turning to CCACAGCC, the “PBM E-score” value is -0.141.

As for AATGTCGA, the “PBM E-score” value was 0.212.

Consider GACACGAC, for which the “PBM E-score” value was 0.347 (active).

As for AGTACAGA, the “PBM E-score” value was 0.138.

For CGATATTA, the “PBM E-score” value was 0.219.

GTGTGTCA: the “PBM E-score” value was ≥ 0.312 (active).

For ACATGGAC, the “PBM E-score” value was 0.338 (active).

CCCTTGTC: the “PBM E-score” value is 0.177.

Take TAACATAA: the “PBM E-score” value was 0.327 (active).

Regarding AACCAGGA, the “PBM E-score” value is 0.0369.

Regarding AAAATGTA, the “PBM E-score” value is 0.166.

For ACGGATCG, the “PBM E-score” value is 0.00507.

TGATGACA: the “PBM E-score” value was 0.279.

As to AGGAAGAA, the “PBM E-score” value was -0.0327.

Turning to GAACTACC, the “PBM E-score” value is 0.0628.

For AGTTGTCA, the “PBM E-score” value is 0.315 (active).

On to AATTTGGA, for which the “PBM E-score” value is 0.0747.

GCCTTGTA: the “PBM E-score” value was 0.321 (active).

Regarding ATTCAGTC, the “PBM E-score” value was 0.00318.

As to GGTGTATA, the “PBM E-score” value was 0.133.

As to GCTGTGGA, the “PBM E-score” value is -0.0809.

For the sequence TATGTAAA, the “PBM E-score” value is 0.327 (active).

Turning to ATGTTTGG, the “PBM E-score” value was 0.229.

Consider ATGCGAAC, for which the “PBM E-score” value is 0.0459.

As for AAATGTAG, the “PBM E-score” value is 0.0799.

For the sequence AAGCTGTG, the “PBM E-score” value is 0.00524.

As to GACAAATA, the “PBM E-score” value is 0.218.

For GAAGAACA, the “PBM E-score” value is 0.3.

Turning to ATCGGGGG, the “PBM E-score” value is -0.264.

Consider GACAGCAC, for which the “PBM E-score” value is 0.0877.

Regarding GATATGTA, the “PBM E-score” value is 0.321 (active).

Turning to AGATGTAC, the “PBM E-score” value is 0.299.

For AGTGTACA, the “PBM E-score” value was 0.337 (active).

On to CCACTCGG, for which the “PBM E-score” value is -0.158.

CAAGGCGA: the “PBM E-score” value was -0.0101.

With TACGAACA, the “PBM E-score” value is 0.31 (active).

For the sequence ACTCTGCG, the “PBM E-score” value is -0.03.

Turning to AAGTACAA, the “PBM E-score” value is 0.327 (active).

As to CAGTAGTA, the “PBM E-score” value was 0.175.

Take AAGTAGTC: the “PBM E-score” value was 0.159.

On to AAACATGG, for which the “PBM E-score” value was 0.321 (active).

As for CATACACC, the “PBM E-score” value was 0.15.

With TAGTGTAA, the “PBM E-score” value was 0.207.

On to AATTACCA, for which the “PBM E-score” value is 0.184.

In the case of ATGATGAA, the “PBM E-score” value is 0.158.

Regarding GACTTACC, the “PBM E-score” value was -0.0473.

On to ACGACATG, for which the “PBM E-score” value was ≥ 0.416 (active).

Consider TATCGCAA, for which the “PBM E-score” value is 0.0789.

In the case of CAACAACC, the “PBM E-score” value is 0.238.

On to GGTGTACA, for which the “PBM E-score” value was 0.327 (active).

With CTCCCGAA, the “PBM E-score” value was -0.138.

In the case of CGAGAAGC, the “PBM E-score” value is -0.0725.

With AAATGTCA, the “PBM E-score” value is 0.266.

Regarding AGTACACA, the “PBM E-score” value was 0.342 (active).

Consider AATGTTAC, for which the “PBM E-score” value is 0.277.

On to CGTCTTGA, for which the “PBM E-score” value is -0.0138.

As for GGCCGCGA, the “PBM E-score” value was -0.26.

Take AAATGTCG: the “PBM E-score” value is 0.144.

As for AATGTGTG, the “PBM E-score” value was 0.142.

GACATAAA: the “PBM E-score” value is 0.288.

Take ACTTACAC: the “PBM E-score” value is 0.245.
